A number with no mark means an inactive call. Activity calls are given as the source filed them. Calls come from the whole dose curve; as a rule, active = well fitted curve in the direction sought with a large enough effect in the repeat runs; inconclusive = weak or mixed curves; inactive = flat fitted curve, though single readings scatter.
test: qHTS assay to test for compound auto fluorescence at 590 nm (red) in HepG2 cells (AID 720674); details: HepG2 autofluorescence, red 540/590 nm, 1 h; series mostly up to 91.3 µM
Text: U.S. Tox21 Program National Center for Advancing Translational Sciences [NCATS] NIH Chemical Genomics Center [NCGC] U.S. Environmental Protection Agency [EPA] National Institutes of Environmental Health Sciences [NIEHS] National Toxicology Program [NTP] U.S. Food and Drug Administration [FDA] Tox21 Assay Overview: Compound auto fluorescence often interferes with screening of the compound library against various biological targets and signaling pathways. Some of these compounds may have fluorophoric properties. Such properties may interfere with the assay outputs resulting in false positives and/or negatives. To decrease such complications and ensure the compound activities are relevant in terms of biological response, the Tox21 10K compound library was screened for auto fluorescence. From the fluorophores used as reporter signals in our screening assays, the auto fluorescence equivalencies of compounds against three fluorophores have been evaluated: Triamterene, Fluorescein and Rose Bengal sodium for blue, green and red fluorescence, respectively. The fluorescence intensities were measured using Excitation/Emission wavelengths at 405/460nm, 485/535nm and 540/590nm for blue, green and red labels, respectively. This assay includes the red fluorescence data.
Tox21 Assay Protocol Summary: 2,000 HepG2 cells in 5 uL of culture medium (MEM containing 10% FBS) per well were dispensed into black wall/clear bottom 1536-well plates using a Multidrop Combi Dispenser (ThermoFisher Scientific, Waltham, MA). The assay plates were incubated overnight at 37 C to allow cell attachment to the well bottom, followed by the transfer of 23 nL compound or DMSO vehicle by a pintool work station (Kalypsys , San Diego, CA). After the assay plates were incubated for 1 hr at 37 C and 5% CO2, fluorescence intensities in the assay plates were measured by an Envision (PerkinElmer, Shelton, CT) plate reader using three labels for measuring blue, green and red fluorescence at […] 460, 535 and 590 nm respectively.
% is set by controls: 0 for no effect and ±100 for the full control effect.

| SMILES | outcome | fluorescence, relative to Rose Bengal |
| --- | --- | --- |
| NCCS | inactive | – |
| CCN(CC)CC(=O)Nc1c(C)cccc1C | inactive | – |
| O=C(Nc1ccc(Cl)c(Cl)c1)C1CC1 | inactive | – |
| N#Cc1ccc(C(=O)O)cc1 | inactive | – |
| O=C1c2cccc3c2[C@H](CCC3)CN1[C@@H]1CN2CCC1CC2 | inactive | – |
| O=C(CCNNC(=O)c1ccncc1)NCc1ccccc1 | inactive | – |
| Cc1ccccc1N=O | inactive | – |
| CC1(C)S[C@@H]2[C@H](N=CN3CCCCCC3)C(=O)N2[C@H]1C(=O)O | inactive | – |
| BrCCCCCBr | inactive | – |
| COc1ccc(C2CNC(=O)C2)cc1OC1CCCC1 (stereo not given) | – | -0.195% [at 18.6 µM] |
| CC(CC=O)CCCC(C)(C)O (stereo not given) | inactive | – |
| Cc1ccc2c(c1)OCC(=O)CO2 | inactive | – |
| COC(=O)C1CC(=O)C(C(=O)OC)CC1=O (stereo not given) | – | 0.406% [at 3.72 µM] |
| NS(=O)(=O)c1ccc(NC(=O)CCC(=O)O)cc1 | inactive | – |
| CCN1CCc2nc(N)oc2CC1 | inactive | – |
| C=COCCOCCOCCOC=C | inactive | – |
| CC(=O)OC(C)OC(=O)C(C)c1ccc(-c2ccccc2)c(F)c1 (stereo not given) | inactive | – |
| C#CC(C)N(C)C(=O)Nc1ccc(Cl)cc1 (stereo not given) | inactive | – |
| CCC(C)NC(N)=O (stereo not given) | inactive | – |
| ClCCCl | inactive | – |

| SMILES | outcome | fluorescence, relative to Rose Bengal |
| --- | --- | --- |
| OCCC(F)(F)C(F)(F)C(F)(F)C(F)(F)C(F)(F)C(F)(F)C(F)(F)C(F)(F)F | inactive | – |
| C=C(C)C(=O)OCCN(CC)CC | inactive | – |
| CC(C)C(=O)OCCc1ccccc1 | inactive | – |
| CNC(=O)[C@H]1O[C@@H](n2cnc3c(NCc4cc(Cl)ccc4OCc4cc(C)no4)ncnc32)[C@H](O)[C@@H]1N | inactive | – |
| CN(C)CCOCCO | inactive | – |
| O=S(=O)(O)c1ccc2cc(O)c(S(=O)(=O)O)cc2c1 | inactive | – |
| C[C@H](CCC(=O)O)[C@H]1CC[C@H]2[C@@H]3C(=O)C[C@@H]4CC(=O)CC[C@]4(C)[C@H]3CC(=O)[C@]12C | inactive | – |
| CCCCCCCCCC(C)=O | inactive | – |
| CC[C@H](C)C(=O)O[C@H]1C[C@H](O)C=C2C=C[C@H](C)[C@H](CC[C@@H](O)C[C@@H](O)CC(=O)O)[C@H]21 | inactive | – |
| CCCC(=O)C(C)=O | inactive | – |
| Cc1cc(Cl)c(C)cc1Cl | inactive | – |
| O=C(O)c1cc(Br)c(O)c(Br)c1 | inactive | – |
| CCCCCCCCC(=O)Cl | inactive | – |
| CCCCCCCCCCl | inactive | – |
| Nc1ccc(S(=O)(=O)Nc2ccc(Cl)nn2)cc1 | inactive | – |
| COC(=O)[C@@H]1[C@H]2C[C@H]3c4[nH]c5ccccc5c4CCN3C[C@@H]2CC[C@@H]1O | inactive | – |
| CC(C)NCC(O)COc1cccc2[nH]ccc12 (stereo not given) | inactive | – |
| CC(C)=O | inactive | – |
| CCOC(=O)c1ncn2c1CN(C)C(=O)c1cc(F)ccc1-2 | inactive | – |
| Nc1ccc2cc(S(=O)(=O)O)cc(O)c2c1 | inactive | – |

From PubChem BioAssay (Tox21)
